Activity calls are given as the source filed them. Calls follow the shape of the dose curve; as a rule, active = well fitted curve in the direction sought with a large enough effect; inconclusive = small, poorly fitted or top-dose-only effect, or another doubt; inactive = no such curve, though single readings can be large or run the other way.
The molecules below were run against Hexokinase-4 (Homo sapiens) + Glucokinase regulatory protein (Homo sapiens) (UniProt P35557+Q14397) (assay: qHTS assay for inhibitors of recombinant human GCK-GKRP interaction: ADP-Glo assay (AID 743206)). Conditions: ADP-Glo luminescence, 60 min, 0% = vehicle-only wells with enzyme present; series mostly up to 76.9 µM.
Hexokinase-4 (Homo sapiens) + Glucokinase regulatory protein (Homo sapiens), sequence (P35557 whole entry, looked up): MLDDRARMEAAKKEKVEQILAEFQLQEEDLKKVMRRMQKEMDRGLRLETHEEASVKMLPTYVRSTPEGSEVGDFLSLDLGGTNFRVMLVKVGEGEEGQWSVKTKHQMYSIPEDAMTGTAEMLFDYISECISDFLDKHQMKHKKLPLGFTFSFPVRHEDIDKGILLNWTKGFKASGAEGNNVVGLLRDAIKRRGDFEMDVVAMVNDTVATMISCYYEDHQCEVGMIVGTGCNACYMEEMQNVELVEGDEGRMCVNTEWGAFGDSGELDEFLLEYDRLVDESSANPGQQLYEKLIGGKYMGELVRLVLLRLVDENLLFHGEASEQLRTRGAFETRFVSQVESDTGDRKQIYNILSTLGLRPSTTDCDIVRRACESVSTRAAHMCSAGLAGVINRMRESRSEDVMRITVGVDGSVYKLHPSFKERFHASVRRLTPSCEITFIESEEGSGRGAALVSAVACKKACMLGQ
Hexokinase-4 (Homo sapiens) + Glucokinase regulatory protein (Homo sapiens), sequence (Q14397 whole entry, looked up): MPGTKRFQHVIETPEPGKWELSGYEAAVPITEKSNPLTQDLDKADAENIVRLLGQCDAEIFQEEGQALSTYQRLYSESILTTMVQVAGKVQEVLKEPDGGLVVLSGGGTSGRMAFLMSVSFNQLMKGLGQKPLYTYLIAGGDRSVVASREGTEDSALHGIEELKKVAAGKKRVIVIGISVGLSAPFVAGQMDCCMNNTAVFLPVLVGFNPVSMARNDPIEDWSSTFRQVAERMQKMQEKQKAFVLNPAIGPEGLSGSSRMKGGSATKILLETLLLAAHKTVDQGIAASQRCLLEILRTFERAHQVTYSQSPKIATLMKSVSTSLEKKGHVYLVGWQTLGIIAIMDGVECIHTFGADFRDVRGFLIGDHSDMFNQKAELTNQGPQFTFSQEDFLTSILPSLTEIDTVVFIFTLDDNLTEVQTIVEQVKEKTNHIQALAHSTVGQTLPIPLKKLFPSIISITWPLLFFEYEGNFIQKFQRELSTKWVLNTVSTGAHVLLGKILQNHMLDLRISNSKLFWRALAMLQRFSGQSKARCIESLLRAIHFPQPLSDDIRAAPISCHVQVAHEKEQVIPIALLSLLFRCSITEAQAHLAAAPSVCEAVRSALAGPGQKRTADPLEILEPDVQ
Summary of the method: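 Pin-transferred compounds meet a 15 nM GST-GCK/15 nM FLAG-GKRP/2 uM S6P mix (dispense concentrations). ATP is then added to 0.4 mM final with 5 mM glucose, and the reaction runs 60 min at room temperature. ADP is quantified luminescently.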

Question: With `O=C(O)CCCc1ccc(N(CCCl)CCCl)cc1` as the molecule, how does the outcome read?
Answer: The outcome was “inactive”.

Question: Which outcome does the source give for `CC(C)c1cccc(C(C)C)c1O` here?
Answer: The outcome was “inactive”.

Question: `CN1C(=O)CCS(=O)(=O)C1c1ccc(Cl)cc1` (stereo not given) was tested. Which outcome did it give?
Answer: The outcome was “inactive”.

Question: Which outcome does the source give for `CC(C)N(CCC(C(N)=O)(c1ccccc1)c1ccccn1)C(C)C` (stereo not given) here?
Answer: Its outcome is “inactive”.

Question: How did the outcome turn out when `O=c1[nH]oc2c1CCNC2` was run?
Answer: Its outcome is “inactive”.

Question: `Cc1ncsc1CCCl` was tested. Which outcome did it give?
Answer: Its outcome is “inactive”.

Question: With `CC(C)(C)NCC(O)c1ccccc1Cl` (stereo not given) as the molecule, how does the outcome read?
Answer: The outcome was “inactive”.

Question: Which outcome does the source give for `COc1ccc2c(c1OC)C(=O)O[C@H]2[C@@H]1c2cc3c(cc2CCN1C)OCO3` here?
Answer: The outcome was “inactive”.

Question: How did the outcome turn out when `CCC1(c2ccc(N)cc2)CCC(=O)NC1=O` (stereo not given) was run?
Answer: The outcome was “inactive”.

Question: How did the outcome turn out when `NCCc1ccc(O)cc1` was run?
Answer: Its outcome is “inactive”.

Question: With `CCCCC/C=C\C/C=C\C/C=C\C/C=C\CCCC(=O)NCC(=O)O` as the molecule, how does the outcome read?
Answer: The outcome was “inactive”.

Question: For `C=C(C)[C@H]1CN[C@H](C(=O)O)[C@H]1CC(=O)O`, which outcome is on record?
Answer: Its outcome is “inactive”.

Question: Which outcome does the source give for `CC(NC(C)(C)C)C(=O)c1cccc(Cl)c1` (stereo not given) here?
Answer: The outcome was “inactive”.

Question: For `O=P1(N(CCCl)CCCl)NCCCO1` (stereo not given), which outcome is on record?
Answer: Its outcome is “inactive”.

Question: With `O=C(CCCN1CCC2(CC1)C(=O)NCN2c1ccccc1)c1ccc(F)cc1` as the molecule, how does the outcome read?
Answer: The outcome was “inactive”.
